This note sets out measurements from PubChem BioAssay AID651717 (Broad Institute, 2012).

The structures appear in SMILES notation. About 950 (79%) of roughly 1,200 compounds were called active. The set was probably picked from earlier hits. Not all results are given here. Results with a measured potency or affinity are listed apart. Values without a mark were called inactive.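 Rule for the calls: active = signal rises and fitted curve reaches 40% activity at or below the top valid tested dose, in every replicate test; inconclusive = replicate tests give mixed calls; inactive = the rest, including activity in the opposite direction.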

This assay in a line: compounds raising Bmi1 reporter signal – mouse embryonic stem cells, luciferase, cherry-pick, esBAF inhibitor project, dose response (AID 651717).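 Note: luciferase knocked into Bmi1 locus with EF-1a renilla as cell number control; rising ratio signals esBAF inhibition which derepresses Bmi1.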 To be noted: mESC Bmi1-luciferase reporter, firefly/renilla ratio, 24 h, stronger effect = higher value; at 35 µM unless noted.
As for `C[C@@H]1CN([C@@H](C)CO)C(=O)c2c(c3ccccc3n2C)-c2ccccc2CO[C@H]1CN(C)C(=O)Nc1ccc2c(c1)OCO2`, the max activity is -5.95% [at 1.1 µM].
Consider `C[C@H]1CN([C@@H](C)CO)C(=O)Cc2cc(NC(=O)C3CCCCC3)ccc2O[C@@H]1CN(C)C(=O)Nc1ccc2c(c1)OCO2`, for which the max activity was -4.16% [at 2.1 µM].
Consider `C[C@@H]1CN([C@H](C)CO)C(=O)Cc2cc(NC(=O)C3CCCCC3)ccc2O[C@H]1CN(C)C(=O)Nc1ccc2c(c1)OCO2`, for which the max activity was 7.16% [at 1.1 µM].
Consider `C[C@H]1CN([C@@H](C)CO)C(=O)c2cccc(NS(=O)(=O)c3ccccc3)c2O[C@@H]1CN(C)C(=O)Nc1ccc2c(c1)OCO2`, for which the max activity is -33.5% [at 30 µM].
For the compound `COc1ccc2nc(N(CCN(C)C)C(=O)c3ccc4ncsc4c3)sc2c1`, the max activity was 43.3% [at 8 µM].
As to `C[C@H]1CN([C@@H](C)CO)C(=O)c2cccc(NS(=O)(=O)c3ccccc3)c2O[C@H]1CN(C)C(=O)Nc1ccc2c(c1)OCO2`, the max activity was -6.71%.
The figure for `COc1ccc(N(CC(=O)Nc2ccccc2C(N)=O)S(=O)(=O)c2ccc(C)c([N+](=O)[O-])c2)cc1` is 17% [at 16 µM]; for `COc1ccc(NC(=O)N(C)C[C@H]2OCCCC[C@@H](C)Oc3ccc(NC(=O)Nc4ccc5c(c4)OCO5)cc3C(=O)N([C@H](C)CO)C[C@@H]2C)cc1` it is 12.1% [at 8 µM].
Take `CCOc1ccc2nc(Cl)c(C3CC(c4ccco4)=NN3S(=O)(=O)c3ccccc3)cc2c1` (stereo not given): the max activity is 9.03% [at 1 µM].
On to `COC(=O)[C@H]1C[C@@]2(O)CN(S(=O)(=O)c3ccc(C)cc3)C[C@@]2(OC(=O)NCC2CCCCC2)C[C@H]1C(=O)OC`, for which the max activity was 29.2%.
The result for `CC1CCN(c2nc3ccc(C(=O)NCCCN4CCCCC4C)cc3s2)CC1` (stereo not given) reads -33.5% [at 16 µM]; that for `C[C@@H]1CN([C@H](C)CO)C(=O)c2cc(NC(=O)Nc3ccc4c(c3)OCO4)ccc2O[C@@H](C)CCCCO[C@H]1CN(C)S(=O)(=O)c1cn(C)cn1`, 5.01% [at 1 µM]; that for `CC1=C(C(=O)OCc2ccccc2)C(c2ccc(Br)cc2)NC(=O)N1CCCCCC(=O)O` (stereo not given), 11.1% [at 16 µM].
Consider `CSc1cccc(NC(=O)c2[nH]c(C)c(C(C)=O)c2C)c1`, for which the max activity was 14.1% [at 8 µM].
As for `C[C@@H]1CCCCO[C@H](CN(C)C(=O)Nc2cccc3ccccc23)[C@H](C)CN([C@@H](C)CO)C(=O)c2cc(NC(=O)CCC(F)(F)F)ccc2O1`, the max activity was 26.7% [at 1 µM].
For the compound `COc1ccc(-c2cc(C(=O)Nc3cc(OC)cc(C(=O)Nc4cccc(C(F)(F)F)c4)c3)[nH]n2)cc1`, the max activity was 9.94% [at 4.2 µM].
For `CCOC(=O)COc1c(OC)cc(Cl)cc1C1Nc2ccccc2C(=O)N1c1cccc(C)c1` (stereo not given), the max activity is 28.5%.
Take `O=C(Nc1ccc(Cc2ccc(NC(=O)Nc3cccnc3)cc2)cc1)Nc1cccnc1`: the max activity is 25.6% [at 16 µM].
For the compound `Cc1ccc(NCC(=O)N/N=C\C(Br)=C\c2ccccc2)cc1`, the max activity is 8.26% [at 16 µM].
In the case of `CC=Cc1ccc2n(c1=O)C[C@@H]1[C@@H](CO)[C@H](C(=O)Nc3ccc(-c4ccccc4)cc3)N(C)[C@H]21` (mixture of isomers), the max activity is -24.6%.
As for `CC=Cc1ccc2n(c1=O)C[C@H]1[C@H](CO)[C@@H](C(=O)Nc3ccc(-c4ccccc4)cc3)N(CC)[C@@H]21` (mixture of isomers), the max activity was 5.58% [at 0.26 µM].
For `CC(=O)c1ccc(N(C(=O)Cc2c[nH]c3ccccc23)C(C(=O)NC2CCCCC2)c2cccs2)cc1` (stereo not given), the max activity is -9.23%.
In the case of `Cc1ccc2c(c1)Sc1ccccc1CC2=O`, the max activity was 16.2%.
With `Cn1c(SCc2nc3ccccc3s2)nnc1-c1ccc2c(c1)OCO2`, the max activity was 27.7%.
For `O=C1Nc2ccccc2N=C(c2ccc3c(c2)OCO3)C1N(CCc1ccccc1)C(=O)CSc1ncccn1` (stereo not given), the max activity was -16.9%.
`C[C@@H]1CN([C@@H](C)CO)C(=O)c2cc(NC(=O)Nc3ccc4c(c3)OCO4)ccc2O[C@@H](C)CCCCO[C@H]1CN(C)Cc1ccncc1`: the max activity was -10.2% [at 0.5 µM].
For the compound `Cc1ccc2nc(NC(=O)CCNS(=O)(=O)c3cccs3)sc2c1`, the max activity was 37.2%.
Regarding `CNC[C@@H]1OCCCC[C@H](C)Oc2ccc(NS(=O)(=O)c3ccc(C)cc3)cc2C(=O)N([C@H](C)CO)C[C@H]1C`, the max activity is -8.01% [at 1.1 µM].
The result for `O=C1NC(Cc2ccc(O)cc2)c2nc3ccc(Br)cc3c(=O)n2-c2cc3ccccc3cc21` (stereo not given) reads 6.63% [at 8 µM]; that for `C[C@@H]1CCCCO[C@@H](CN(C)Cc2ccncc2)[C@H](C)CN([C@@H](C)CO)C(=O)c2cc(NC(=O)Nc3ccc4c(c3)OCO4)ccc2O1`, -10.3% [at 0.5 µM]; that for `Cc1ccc(NC(=O)c2ccccc2F)c(NC(=O)c2ccccc2F)c1`, 39.1% [at 16 µM].
Consider `C[C@@H]1CN([C@H](C)CO)C(=O)c2cccc(NC(=O)Nc3ccc4c(c3)OCO4)c2O[C@H]1CN(C)S(=O)(=O)c1cccs1`, for which the max activity is 36.7% [at 1 µM].
For the compound `CN(CC(=O)Nc1ccc(Cl)c(S(=O)(=O)N(C)C)c1)Cc1ccccc1`, the max activity is 16.8% [at 1 µM].
`CN1C(=O)c2cc(NC(=O)c3ccc(C#N)cc3)ccc2OC[C@H]2O[C@@H](CC(=O)NC3Cc4ccccc4C3)CC[C@@H]21`: the max activity was -7.14%.
For `Cc1c(CC(C)C)nc(N)c(C#N)c1-c1ccccc1`, the max activity was 8.97% [at 16 µM].
Consider `CCc1ccc(C(=O)CN2C(=O)NC3(CCCCCC3)C2=O)cc1`, for which the max activity is 32.8%.
On to `CC1CC(C)(C)CC2(C1)NC(=O)N(CC(=O)OCC(=O)Nc1cc(S(=O)(=O)N3CCCCC3)ccc1Cl)C2=O` (stereo not given), for which the max activity was 16.1% [at 0.5 µM].
For `COc1ccc(CCNC(=O)CSc2nc3ccsc3c(=O)n2Cc2ccccn2)cc1OC`, the max activity was 23.9%.
Turning to `COc1ccc(C(=O)N2CCN(c3ccc(C(C)=O)cc3)CC2)cc1S(=O)(=O)N1CCCC1`, the max activity is 26.7% [at 2.1 µM].
The figure for `Cc1ccc(S(=O)(=O)Nc2cccc3c2O[C@@H](CN(C)C(=O)Nc2ccc4c(c2)OCO4)[C@@H](C)CN([C@@H](C)CO)C3=O)cc1` is -17.3%; for `CC(=O)N(C)c1ccc(NCc2cc(=O)oc3cc(C)c(O)cc23)cc1` it is 19.2%.
`COc1ccc2cc(C(=O)c3ccccc3)c(=O)oc2c1`: the max activity was 32.6% [at 4.2 µM].
In the case of `C[C@@H]1CN([C@@H](C)CO)C(=O)c2cc(NC(=O)Nc3ccc4c(c3)OCO4)ccc2O[C@@H](C)CCCCO[C@@H]1CN(C)S(=O)(=O)c1cn(C)cn1`, the max activity was -11% [at 0.5 µM].
Regarding `CC1CCN(c2ccc3c(c2)S(=O)(=O)c2cccc(C(=O)NCc4ccc(F)cc4)c2C3=O)CC1`, the max activity is 27.9%.
The result for `Cc1ccc(S(=O)(=O)Nc2cccc3c2O[C@H](CN(C)C(=O)Nc2ccc4c(c2)OCO4)[C@H](C)CN([C@H](C)CO)C3=O)cc1` reads -21.3%; that for `CCC(SC1=Nc2ccccc2C2=NC(CC(C)C)C(=O)N12)C(=O)Nc1ccc2c(c1)OCO2` (stereo not given), -19.3%; that for `CN(C)c1ccc(C(=O)Nc2cccc(S(=O)(=O)N3CCCC3)c2)cc1`, 25% [at 16 µM].
For the compound `Cc1ccc(S(=O)(=O)N(C)C[C@H]2OCCCC[C@H](C)Oc3ccc(NC(=O)Nc4ccc5c(c4)OCO5)cc3C(=O)N([C@H](C)CO)C[C@H]2C)cc1`, the max activity is 10.8% [at 16 µM].
As to `C[C@H](CO)N1C[C@H](C)[C@@H](CN(C)C(=O)Nc2ccc3c(c2)OCO3)OCCCC[C@H](C)Oc2ccc(NC(=O)c3ccncc3)cc2C1=O`, the max activity is -9% [at 0.26 µM].
In the case of `C[C@H]1CN([C@@H](C)CO)C(=O)Cc2cc(NC(=O)Nc3ccc4c(c3)OCO4)ccc2O[C@@H]1CN(C)Cc1ccccc1`, the max activity was -4.95% [at 2.1 µM].
Turning to `C[C@H]1CN([C@@H](C)CO)C(=O)Cc2cc(NC(=O)Nc3ccc4c(c3)OCO4)ccc2O[C@H]1CN(C)Cc1ccccc1`, the max activity is 12.3% [at 8 µM].
With `CCn1c(=N)n(CC(=O)c2ccc(Br)s2)c2ccccc21`, the max activity was 15.9%.
On to `CN(C)c1ccc(-c2nnn(Cc3ccccc3Br)n2)cc1`, for which the max activity was -12.5%.
In the case of `CCOC(=O)c1cc(-c2sc(NC(=O)c3ccccc3)nc2C)n(-c2ccc(Br)cc2)n1`, the max activity is 24%.
Regarding `O=C(c1ccc2ccccc2c1O)N1CCCCC1`, the max activity is -23.4%.
As for `C[C@@H]1CN([C@@H](C)CO)C(=O)c2cc(NS(=O)(=O)c3ccc(F)cc3)ccc2O[C@H]1CN(C)C(=O)Nc1ccc2c(c1)OCO2`, the max activity was -5.95% [at 0.5 µM].
For the compound `Cc1ccc(S(=O)(=O)NCc2ccccc2)cc1C(=O)NC1CCC(C)CC1` (stereo not given), the max activity was 29.1% [at 4.2 µM].
The result for `CN(C)Cc1c(C(=O)N/N=C/c2ccccc2OCc2c(F)cccc2Cl)nnn1-c1nonc1N` reads 19.7% [at 4.2 µM].
On to `C[C@H](CO)N1C[C@H](C)[C@@H](CN(C)S(=O)(=O)c2cn(C)cn2)OCCCC[C@H](C)Oc2ccc(NC(=O)Nc3ccc4c(c3)OCO4)cc2C1=O`, for which the max activity was 18.2%.
Take `C[C@H]1CCCCO[C@@H](CN(C)C(=O)Nc2ccccc2)[C@@H](C)CN([C@@H](C)CO)C(=O)c2cc(NC(=O)Nc3ccc4c(c3)OCO4)ccc2O1`: the max activity is 11.1% [at 4.2 µM].
